High-throughput results as filed in PubChem.
Abeta rescue – qHTS for compounds that reverse cellular toxicity of Amyloid beta (A-beta) peptide in yeast: Primary Screen | yeast expressing A-beta42, growth rescue, OD600, 48 h; response scale: 0% DMSO, 100% iron-clioquinol control | Potency, µM (titrated, usually from 46.1 µM), actives largely listed as activators | actives 0.063% (n = 410,000) | AID 1347071, 2019; also: potency is read from the fitted curve at half-maximal effect; nearly all actives have a fitted effect of over 55% in size
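Yeast growth medium received pinned compounds, then yeast cells expressing toxic A-beta were added; plates incubated at 30 C for 48 hr. Growth read as absorbance at 600 nm, normalized to DMSO and equimolar FeCl3 plus clioquinol controls.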
Mm-Cpn inhibitor – Inhibitors of TCP-1 ring complex (TRiC) of Methanococcus maripaludis (MmCpn): qHTS. Chaperonin Mm-Cpn (Methanococcus maripaludis). Potency, µM (doses to about 76.9 µM), for inactives: at the top dose activity, negative = inhibition, hits mostly inhibitors. actives 0.031% (n = 330,000). purified Mm-Cpn ATPase, ADP Transcreener TR-FRET; also: potency is read from the fitted curve at half-maximal effect; % is scaled to controls: 0 for no effect and ±100 for the full control effect; nearly all actives have a fitted effect of over 80% in size
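ATPase turnover read by TR-FRET ADP competition (Eu cryptate antibody/ADP-d2, 665/590 nm): 10uM ATP final, 25nM Mm-CPN final, 30 min 37degC after 10-min compound preincubation, pH 7.4 Tris/KCl/MgCl2/DTT buffer.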
aSyn rescue – qHTS of alpha-syn Inhibitors | Yeast expressing alpha-synuclein, growth rescue, BacTiter-Glo, 24 h | Potency, µM (top dose mostly 46.1 µM), for inactives: top-dose growth rescue (activation), most hits filed as activators | actives 0.14% (n = 370,000) | AID 652106, 2013; also: potency is read from the fitted curve at half-maximal effect; % of control where 0% means no effect; nearly all actives have a fitted effect of over 65% in size
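Rescue of yeast growth: cells expressing toxic alpha-synuclein, induced in galactose at OD600 0.02, incubated with compound 24 h at 30 C. ATP luminescence quantified growth; inhibitors of toxicity appear as activators.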
TDP-43 yeast inh – qHTS of TDP-43 Inhibitors. Potency, µM (top dose mostly 46.1 µM), for the others: top-dose growth rescue (activation), usual class: activators. actives 1.8% (n = 410,000). AID 652104, 2013. TDP-43 expressing yeast growth rescue, BacTiter-Glo, 24 h; also: potency is read from the fitted curve at half-maximal effect; % of control where 0% means no effect; nearly all actives have a fitted effect of over 50% in size
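Luminescence from BacTiter-Glo reports growth of TDP-43-expressing yeast after 24 hr at 30 deg C with compound. Cells were raffinose-pregrown to mid-log, then seeded in galactose medium at OD600=0.02.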
CCT chaperon mod – High-Throughput Screening for Modulators of Cytosolic Chaperonin Activity; purified chaperonin ATPase assay, HTRF ADP detection, 30 min; activity change, % (no concentration beside the values), hits read low; actives 0.3% (n = 360,000); in the data active = activity change below about -30%; also: % is scaled to controls: 0 for no effect and ±100 for the full control effect
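ATPase activity: ADP formed was measured by HTRF Transcreener (665/615 nm ratio) after 30 min at 37 deg C with 10 uM ATP. Compounds screened at one 76 uM concentration against 40 or 20 nM TRiC in Tris pH 7.4/KCl/MgCl2/DTT buffer.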
FUS yeast rescue – qHTS for Suppressors of FUS Proteinopathy: Primary screen using FUS-linked yeast assay; S. cerevisiae FUS-expressing, growth rescue, OD600, 24 h; Potency, µM (top dose mostly 76.6 µM), hits mostly activators; actives 0.24% (n = 390,000); AID 1347120, 2019;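 also: potency is read from the fitted curve at half-maximal effect; plate controls were DMSO vehicle for no effect and reference control for full effect; nearly all actives have a fitted effect of over 55% in size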
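FUS-expressing yeast, raffinose-pregrown, induced in 2% galactose minimal medium at OD 0.005; compounds in a dilution series, 24hr at 30C. Growth restoration read as absorbance at 600 nm. CP55940 positive control, DMSO negative.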
The depositor's hits bear a star; i = inactive; ? = inconclusive; · = no result shown; [ ] = dose if it differs, or a comment. Compounds with a hit are over-represented: about 2.3% of the library has one in this group of screens. Unless noted, calls follow the shape of the dose curve; as a rule, active = well fitted curve in the direction sought with a large enough effect; inconclusive = small, poorly fitted or top-dose-only effect, or another doubt; inactive = no such curve, though single readings can be large; an effect the other way counts as inactive or inconclusive.

SMILES	Abeta rescue	Mm-Cpn inhibitor	aSyn rescue	TDP-43 yeast inh	CCT chaperon mod	FUS yeast rescue
Cc1ccc(S(=O)(=O)N2CCC(C(=O)Nc3ccc(C)c(Cl)c3)CC2)cc1	i	·	·	23%	·	i
O=C(c1cccs1)N1CCN(c2nnc(-c3ccccc3)c3ccccc23)CC1	i	-3%	10%	18µM*	2	i
O=C(O)COc1ccccc1C=NNC(=O)Cc1cc(=O)[nH][nH]1	·	·	·	·	·	i
CCOC(=O)[C@]12CCCC3=C1N(CCC3)C(=O)[C@@H](CC(=O)N1CCOCC1)C2	·	·	·	·	·	i
CC(C)Oc1ccc(C(=O)N2CCC(c3nc4ccccc4s3)CC2)cc1	i	·	·	4%	·	i
CCC(=O)Nc1c(C(=O)N2CCN(c3ccccn3)CC2)cnn1-c1ccc(C)cc1	i	1%	0%	18%	2	·
COc1ccc(F)cc1C1=CC(=O)C[C@H](c2ccc3c(c2)OCO3)C1	i	-2%	1%	22µM*	0	i
CCn1c(/C=C/c2ccccc2)nc2ccccc2c1=O	i	-2%[15.4 µM]	-1%	35µM*	-1	i
N#Cc1c(-c2ccccc2)cc(-c2ccccc2)nc1SCC(O)CS(=O)(=O)Cc1ccc(Cl)cc1 (configuration not stated)	i	·	·	19%	·	?
Cc1ccc(-c2csc(NC(=O)CSc3nc(C)cc(=O)[nH]3)n2)cc1	i	-1%	2%	-21%	1	i
COc1ccc(C2C3=C(N=C4SCC(=O)N42)c2ccccc2CC3)cc1 (configuration not stated)	i	-8%	-2%	0%	-3	?
Oc1c(N=Nc2nn[nH]n2)ccc2ccccc12	i	·	-26%	35µM*	-1	?
CCOc1ccc(OCCCC(=O)O)cc1	i	-2%	17%	13µM*	-2	i
CCCC(=O)Oc1c(Sc2ccc(Cl)cc2)c(C)nn1-c1ccccc1	i	·	·	-93%	·	i
O=C(COc1ccc(F)cc1Cl)Nc1nc(-c2ccccn2)cs1	·	-4%	·	·	·	·
N#C/C(=C\c1ccc(OC(F)F)cc1)C(=O)N1CCCCC1	i	1%	13µM*	?	1	i
CC(C)(C)OC(=O)NCc1ccc(NC(=O)c2nc[nH]c2C(=O)NCCCNC(=O)c2[nH]cnc2C(=O)Nc2ccc(CNC(=O)OC(C)(C)C)cc2)cc1	i	2%	4%	9%	1	i
O=C(c1ccc(CS(=O)c2ccccc2Cl)o1)N1CCN(c2cccc(C(F)(F)F)c2)CC1 (configuration not stated)	i	·	·	18µM*	·	?
CCOc1ccccc1Nc1nc(-c2ccc(C)cc2)c(CC(=O)O)s1	i	·	·	9%	·	i
COc1ccc(Cn2c(C(=O)O)c(CNCCc3ccccc3Cl)c3ccc(C)cc32)cc1	i	·	·	?	·	14µM*
COc1ccc(OC)c(CNC(=O)Cn2nc(C)c3nn(-c4ccc(Cl)cc4)c(C)c3c2=O)c1	i	·	·	13%	·	i
c1ccc(OCc2nn3c(-c4ccccn4)nnc3s2)cc1	i	-1%	0%	14µM*	0	i
CCCCCN1CCCCC(NC(=O)c2ccccc2OC)C1=O (configuration not stated)	·	·	·	·	·	i
COc1ccccc1C(=O)OCc1cc(=O)n2c(C)csc2n1	i	·	·	35µM*	·	i
COC(=O)C1=NN(C(=O)c2cccc(Br)c2)C(O)(c2ccc(Cl)cc2)C1 (configuration not stated)	i	-12%	18µM*	?	0	i
SMILES	Abeta rescue	Mm-Cpn inhibitor	aSyn rescue	TDP-43 yeast inh	CCT chaperon mod	FUS yeast rescue
CCOC(=O)C1=C(c2ccccc2)NC(N)=NC1c1ccc(OCc2ccc(C(=O)OC)cc2)cc1 (configuration not stated)	i	2%	-8%	-15%	-3	25µM*
C[C@H](CO)N1C[C@H](C)[C@@H](CN(C)C(=O)Nc2ccccc2)Oc2ccc(NC(=O)Nc3ccccc3)cc2C1=O	i	0%	2%	27%	-44*	?
O=C(c1ccc2c(c1)OCO2)N1CCCC1	i	-15%	1%	-29%	2	10µM*
CCCC(C)C(=O)NC1CCCCN(Cc2ccc(C)cc2)C1=O (configuration not stated)	·	·	·	·	·	i
CC(C)NC(=O)Nc1ccc2c(c1)C(=O)N([C@H](C)CO)C[C@H](C)[C@@H](CN(C)C(=O)Nc1ccccc1)O2	i	1%	-7%	13%	0	i
CN1CCC23c4ccccc4NC1C21CCN(C)C3Nc2ccccc21	i	·	5%	6%	-4	i
COc1ccc(OC)c(-c2csc(NC(=O)Cc3ccccc3OC)n2)c1	i	-5%	-19%	10µM*	0	i
CC(C)N(C(=O)c1ccc(C(=O)Nc2ccc([N+](=O)[O-])cc2)cc1)C(C)C	i	-1%	-4%	-15%[9.22 µM]	-32*	i
O=C(C[n+]1cccc(Br)c1)c1ccccc1	i	-4%	2%	5%	-2	i
COc1ccc(-c2nn3c(-c4n[nH]c5c4CCC5)nnc3s2)cc1	·	·	·	·	·	i
CCOC(=O)/C=C(\C)Sc1cc(O)c2ccccc2c1O	i	-2%	-66%	-94%	1	i
Nc1cccc(-c2cn3ccsc3n2)c1	i	·	·	12%	·	i
CCOC(=O)C1CCCc2c1[nH]c1ccc(Cl)cc21 (configuration not stated)	?	?	1%	13µM*	-1	i
O=C(CSc1nc(=O)n2ccccc2n1)N1CCC(Cc2ccccc2)CC1	i	0%	4%	20µM*	-3	i
O=C(O)C=C1CCN(c2ncc(C(F)(F)F)cc2Cl)CC1	i	-3%	13%	13µM*	2	i
COc1cc(/C=C2\C(=O)ON=C2c2ccccc2)cc(Br)c1O	i	-3%	29%	11µM*	0	i
O=C(Nc1ccccn1)C1CCN(S(=O)(=O)c2ccc3ccccc3c2)CC1	i	1%	8%	11µM*	-2	i
